The whole screen tested about 16,000 compounds, of which about 4,000 (25%) were called active. Inconclusive results (about 26%) are left out. A selection follows. Unmarked numbers belong to inactive results. Calls come from the whole dose curve; as a rule, active = well fitted curve in the direction sought with a large enough effect; inconclusive = small, poorly fitted or top-dose-only effect, or effect the other way; inactive = no such curve, though single readings can be large or run the other way.
What follows are molecules tested against Cytochrome P450 2C9 (Homo sapiens) (UniProt P11712) (assay: Cytochrome panel assay with activity outcomes). Conditions: recombinant CYP, pro-luciferin dealkylation, luminescence, p450-cyp2c9; series mostly up to 57.1 µM.
Cytochrome P450 2C9 (Homo sapiens), sequence (P11712 whole entry, looked up): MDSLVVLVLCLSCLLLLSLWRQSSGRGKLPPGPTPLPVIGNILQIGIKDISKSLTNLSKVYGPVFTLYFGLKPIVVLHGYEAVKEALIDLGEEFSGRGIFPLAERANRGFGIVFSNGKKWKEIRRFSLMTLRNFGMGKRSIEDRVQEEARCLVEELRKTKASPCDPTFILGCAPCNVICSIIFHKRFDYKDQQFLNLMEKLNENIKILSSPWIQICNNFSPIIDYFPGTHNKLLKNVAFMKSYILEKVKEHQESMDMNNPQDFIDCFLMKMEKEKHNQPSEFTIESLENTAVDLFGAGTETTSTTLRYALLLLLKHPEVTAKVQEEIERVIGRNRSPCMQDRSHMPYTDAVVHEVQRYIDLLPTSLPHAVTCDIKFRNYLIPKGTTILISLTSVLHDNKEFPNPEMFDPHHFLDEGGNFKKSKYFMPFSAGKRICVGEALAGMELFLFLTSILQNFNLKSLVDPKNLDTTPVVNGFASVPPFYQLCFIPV
% is set by controls: 0 for no effect and ±100 for the full control effect.

SMILES	AC50	activity, negative = inhibition
CCC/C=C(\CCC)C(NS(=O)(=O)c1ccc(Cl)cc1)c1ccccc1 (centres undefined)	2.51 µM (active)	
Cc1nnc(NS(=O)(=O)c2ccc(N)cc2)s1	inactive	
Cc1cccc(CNc2ncncc2-c2ccc(C(=O)N(C)C)cc2)c1		2.16% [at 2.29 µM]
O=C(Nc1ccccc1)c1cc([N+](=O)[O-])ccc1Cl	6.31 µM (active)	
Cc1cccc(N/C(=N\S(=O)(=O)c2ccccc2)C(F)(F)F)c1	2.51 µM (active)	
Cc1ccc(NCCC(=O)c2ccc(Cl)c(Cl)c2)cc1	inactive	
CCCSc1nc(C)cc(C)c1C(N)=O	inactive	
Cc1nn2c3c(cnc2c1-c1ccccc1)C(=O)CC(c1ccccc1)C3 (centres undefined)	10 µM (active)	
Cc1cc(C)n(-c2nnc(C)n2/N=C/c2ccccc2OCc2ccccc2Cl)n1	8.91 µM (active)	
CCOC(=O)N1CCN(C(=O)CSCc2ccc(Cl)cc2)CC1	inactive	
COc1ccc2c(c1)C(=NN)c1cc(OC)ccc1-2	3.55 µM (active)	
CC(C)NC[C@@H](O)COc1cccc2ccccc12	inactive	
Cc1cc([N+](=O)[O-])ccc1-c1ccc(C2Nc3ccccc3C(=O)N2O)o1 (centres undefined)	2.82 µM (active)	
Cc1c(OC(=O)c2ccc([N+](=O)[O-])cc2)c2c(c[n+]1C)COC(C)(C)OC2	inactive	
C[C@@H]1CCN=C(N)S1	inactive	
CC(=O)Nc1ccc(S(=O)(=O)NC2(C(F)(F)F)NC(=O)N(c3ccc(Cl)cc3)C2=O)cc1 (centres undefined)	10 µM (active)	
CN1[C@@H](CC(=O)c2ccccc2)CCC[C@@H]1C[C@@H](O)c1ccccc1	inactive	
CC(C)(C(=O)c1cccnc1)c1cccnc1	inactive	
c1csc(CNc2ncnc3ccc(-c4ccoc4)cc23)c1		0.0121% [at 2.29 µM]
O[C@@](CCN1CCCCC1)(c1ccccc1)C1CCCCC1	inactive	
CCCNC(=O)N1N=C(c2ccc(N)cc2)c2cc3c(cc2[C@H]1C)OCO3	inactive	
C[N+]1(CCCC[N+]2(C)CCCCCCC2)CCCCCCC1		-4.37% [at 11.4 µM]
CO[C@@H]1COC(=O)C/C=C\[C@@H](C)[C@H](OC)COC(=O)[C@H](COCc2ccccc2)NC(=O)C/C=C\[C@H]1C		3.17% [at 11.4 µM]
Cc1nc(SC(C(=O)c2ccccc2)c2ccccc2)n[nH]1 (centres undefined)	4.47 µM (active)	
O=C(Nc1cccc(F)c1)N1CCC2(CC1)CCN(C(=O)c1ccco1)CC2	inactive	

SMILES	AC50	activity, negative = inhibition
CC1=NNC(=O)C1CCC(=O)N/N=C\c1ccccc1[N+](=O)[O-] (centres undefined)	inactive	
Cn1ncc2c(Nc3cccc(C(=O)O)c3)ncnc21	inactive	
O=S(=O)(O)c1nc2ccccc2n1Cc1ccccc1	25.1 µM (active)	
CCOC(=O)c1cnc2ccc(C)cc2c1Sc1ccccc1C(=O)OC	1.41 µM (active)	
Cc1cccc(C)c1NC(=O)Nc1ccc(S(N)(=O)=O)cc1		-4.33% [at 11.4 µM]
COc1ccc(Cl)cc1C(=O)Nn1cnc2ccccc2c1=O	inactive	
COc1ccc([C@@H]2CC(=O)c3c(O)cc(O)cc3O2)cc1O	10 µM (active)	
O=c1cc(-c2ccccc2)[nH]n1-c1ccc([N+](=O)[O-])cc1	10 µM (active)	
O=c1n(CCCN2CCN(c3cccc(Cl)c3)CC2)nc2ccccn12	inactive	
Clc1ccc(N2CCCCCC2)nn1	inactive	
CCOc1ccccc1NC(=O)C(=O)NCC1CCCN1CC (centres undefined)	inactive	
O=S(=O)(c1ccccc1)N1CCC2(CCN(C(c3ccccc3)c3ccccc3)CC2)CC1	0.501 µM (active)	
CN1CCCC2(CCN(C(=O)c3cnccn3)CC2)C1	inactive	
O=C(c1ccc(Cl)cc1)N1CCCC(c2ccccc2)=N1	10 µM (active)	
COc1ccc(C(=O)N2CCC3(CCN(Cc4ccccc4OC)CC3)CC2)cc1	inactive	
COc1ccc(C)cc1NC(=O)CN1CCN(S(=O)(=O)c2ccc(F)cc2)CC1	2.51 µM (active)	
CC(C)(C)NCC[C@@H](O)c1cc(C(F)(F)F)nc2c(C(F)(F)F)cccc12		3.88% [at 11.4 µM]
CN(C)CCN(Cc1cccs1)c1ccccn1		-14.6% [at 25.6 µM]
CC(C)C12CN3CC(C(C)C)(CN(C1)C3c1ccco1)C2=O (centres undefined)	inactive	
O=S(=O)(c1cccc(-c2nnc(-c3ccc(Br)cc3)o2)c1)N1CCCCCC1	5.01 µM (active)	
COCC(C)n1c(C)cc(C(=O)CSc2nnc(Nc3ccccc3F)s2)c1C (centres undefined)	11.2 µM (active)	
COCCn1c(=O)c(-c2ccc(OC)cc2)nc2cnc(N3CCOCC3)nc21	inactive	
CC(CO)(CO)Nc1ncnc2ccccc12		15.3% [at 11.4 µM]
CC(C)(CS)C(=O)N1CCC[C@H]1C(=O)O	inactive	
CCCSc1nnc2n(N)c(=O)c3ccccc3n12	inactive	

SMILES	AC50	activity, negative = inhibition
CN1CCC(=C2c3ccccc3C=Cc3ccccc32)CC1	inactive	
Cc1cc(N=Cc2c(CO)cnc(C)c2O)c(N=Cc2c(CO)cnc(C)c2O)cc1C.[Zn]		-15.6% [at 11.4 µM]
CCN1CCCC1CNC(=O)CCNC(=O)c1cc(OC)c(OC)c(OC)c1 (centres undefined)	inactive	
O=C1C2Sc3[nH]c(=O)sc3C(c3ccccc3)C2C(=O)N1c1ccccc1 (centres undefined)	12.6 µM (active)	
O=C(Nc1ccccc1)N(Cc1ccccc1)CC(O)C(F)(F)F (centres undefined)	12.6 µM (active)	
COc1ccc(-c2nc3c([nH]2)c(=O)n(C)c(=O)n3C)c(OC)c1	inactive	
O=C(CCCCCn1c(=O)[nH]c2ccsc2c1=O)NCc1ccc2c(c1)OCO2	4.47 µM (active)	
CC(C)C(=O)Nc1ccc(Sc2ccc(F)cc2)cc1	14.1 µM (active)	
Cc1ccc(OCC(=O)Nc2ccc(S(=O)(=O)Nc3onc(C)c3C)cc2)cc1	17.8 µM (active)	
COc1cc(NC(=O)c2ccccc2)c(OC)cc1NC(=O)CN1CCN(c2ccccn2)CC1	3.16 µM (active)	
Cc1cccc(OCCn2c(-c3ccco3)nc3ccccc32)c1	1.78 µM (active)	
COc1cc(CNCc2cccs2)ccc1OCC(N)=O	inactive	
O=S(=O)(C[C@H](O)C(Cl)(Cl)Cl)NNc1ccccc1		-2.23% [at 11.4 µM]
CCCc1c(OCCCOc2ccc(OCC(=O)O)cc2)ccc(C(C)=O)c1O	10 µM (active)	
O=C(O)CC[C@@H](NC(=O)c1ccccc1C(=O)O)C(=O)O	inactive	
CC[N+](C)(C)c1cccc(O)c1		-2.67% [at 25.6 µM]
Cc1sc2ccccc2[n+]1CCC(C)S(=O)(=O)[O-] (centres undefined)	inactive	
CCCC[C@@H]1C[C@H]1C(NC(=O)c1ccco1)c1ccc(C(=O)OC)cc1 (some centres undefined)	0.794 µM (active)	
CO/N=C(\C(=O)N[C@@H]1C(=O)N2C(C(=O)O)=C(COC(N)=O)CS[C@@H]12)c1ccco1		-0.22% [at 25.6 µM]
Cc1cc(N)c2cc(NC(=O)Nc3ccc4nc(C)cc(N)c4c3)ccc2n1		-18.2% [at 11.4 µM]
Cc1ccc(-n2c(SCC(=O)NCc3ccco3)nc3sc4c(c3c2=O)CC(C)(C)SC4)cc1	2.24 µM (active)	
Nc1ccc(S(=O)(=O)Nc2ccccn2)cc1	inactive	
Nc1nccc(Nc2ccc(S(N)(=O)=O)cc2)n1		-3.1% [at 11.4 µM]
COc1ccc(NC(=O)CN2CCN(CC(=O)Nc3ccccc3Cl)CC2)cc1	8.91 µM (active)	
O=S1(=O)C=C(Oc2ccc3ccccc3c2)c2ccccc21	3.98 µM (active)	

SMILES	AC50	activity, negative = inhibition
O=c1[nH]c(=O)c2nc3ccccc3nc2[nH]1	inactive	
COc1cccc(Nc2ncc3nc(-c4cccs4)c(=O)n(Cc4cccs4)c3n2)c1	inactive	
O=C(Nc1nnc(COc2ccc(Cl)cc2)s1)c1ccc([N+](=O)[O-])cc1	inactive	
NC(=NCc1ccccc1)NC(=O)c1nc(Cl)c(N)nc1N	inactive	
CCOC(=O)c1[nH]c(C)c(C(=O)OCC(=O)N2c3ccccc3CC2C)c1C (centres undefined)	25.1 µM (active)	
CCN(CC)CCC[C@H](C)Nc1c2ccc(Cl)cc2nc2ccc(OC)cc12	inactive	
COc1ccc2c(c1)OC1=C(C(=O)CCC1)C2C1=C(O)CCCC1=O (centres undefined)	22.4 µM (active)	
CCCC[P+](CCCC)(CCCC)Cc1ccc(NC(=O)[C@@H](Cc2ccc3ccccc3c2)NC(=NC2CCCCC2)NC2CCCCC2)cc1	inactive	
Cc1ccccc1NC(=O)c1cnc(Nc2nc3ccccc3s2)nc1C	inactive	
Nc1ncnc2c1nc(Sc1ccc(Cl)cc1)n2[C@@H]1O[C@H]2COP(=O)(O)O[C@@H]2[C@H]1O	inactive	
Cc1ccccc1-c1cncnc1NC1CCNCC1		1.54% [at 2.29 µM]
COC(=O)c1ccc(NC(=O)C2CCCCC2C(=O)O)cc1 (centres undefined)	inactive	
COc1ccc(OC(=O)c2ccncc2)cc1	4.47 µM (active)	
c1ccc(-c2noc(-c3ccc4ccccc4c3)n2)cc1	inactive	
O=C(CSc1nnc(COc2ccccc2)n1-c1ccccc1)c1ccccc1	10 µM (active)	
Cn1cnc2c(NCc3ccccc3)nc(NCCO)nc21	inactive	
O=C1Nc2ccccc2C(O)(C(=O)NCc2ccc3c(c2)OCO3)N1c1ccc(Cl)c(Cl)c1 (centres undefined)	inactive	
CNNCc1ccc(C(=O)NC(C)C)cc1		-25.5% [at 25.6 µM]
O=[N+]([O-])c1ccc2c(N=Nc3ccc4ccccc4c3O)c(O)cc(S(=O)(=O)O)c2c1	3.16 µM (active)	
COC(Cc1nnc(SC)n1-c1ccccc1)OC	inactive	
CN(C)Cc1ccccc1-c1nccc(N(C)Cc2ccco2)n1		-2.53% [at 2.29 µM]
O=c1c(-c2ccc(Cl)cc2)nc2cnc(N3CCNCC3)nc2n1Cc1ccc(F)cc1	25.1 µM (active)	
COc1ccccc1CN1CCC2(CC1)CCN(C(=O)c1cccn1C)CC2	inactive	
CCC1CCc2c(c3ccccc3[nH]c2=O)O1 (centres undefined)	inactive	
